Source: PubChem
Cruzain Triton = cruzain (T. cruzi) inhibition with detergent. purified cruzain, Z-FR-AMC fluorescence, 0.01% Triton. Potency, µM, actives largely listed as inhibitors. 200,000 tested, 0.43% active. AID 1478; further: nearly all actives have a fitted effect of over 40% in size
Target sequence (P25779 123-467 limits assumed): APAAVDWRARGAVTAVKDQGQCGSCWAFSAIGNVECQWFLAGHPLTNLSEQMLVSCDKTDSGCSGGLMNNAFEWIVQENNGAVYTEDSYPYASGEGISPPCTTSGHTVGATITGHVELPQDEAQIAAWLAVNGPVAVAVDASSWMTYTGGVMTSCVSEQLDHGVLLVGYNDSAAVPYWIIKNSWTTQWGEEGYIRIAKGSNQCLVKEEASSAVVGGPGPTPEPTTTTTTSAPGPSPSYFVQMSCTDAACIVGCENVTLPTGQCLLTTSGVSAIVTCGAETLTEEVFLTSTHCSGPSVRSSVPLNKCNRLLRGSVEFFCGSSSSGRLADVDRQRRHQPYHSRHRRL
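Steps: dispense cruzain (1.5 nM final) in acetate buffer pH 5.5 with DTT and 0.01% Triton X-100; pin-transfer compounds; incubate 15 min RT; add Z-FR-AMC (2 uM final); read fluorescence every 30 s, using the 60 s intensity change.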
Cruzain inh noDet = inhibitors of Trypanosoma cruzi cruzain without detergent; purified cruzain, Z-FR-AMC fluorescence, no detergent; P25779; Potency, µM, actives largely listed as inhibitors; 200,000 tested, 2.3% active; further: nearly all actives have a fitted effect of over 40% in size
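Detergent-free condition (0.00005% Triton X-100) in acetate buffer pH 5.5 with DTT. 1.5 nM enzyme and compound were pre-mixed 15 min, then 2 uM Z-FR-AMC substrate added; reaction progress from fluorescence change between first and third reads (60 s).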
Of the large screens only hits and unclear results are named; the others gave an inactive call. Shown are actives, neighbours in structure and some others; about 2.4% of the full set was active somewhere. The call rests on the fitted dose curve; in most records, active means well fitted curve in the direction sought with a large enough effect; inconclusive means small, poorly fitted or top-dose-only effect, or another doubt; inactive means no such curve, though single readings can be large; an effect the other way counts as inactive or inconclusive.

CCCN(CCC)CCNC(=O)c1cc2c(=O)n(C)c3ccccc3c2n1C	Cruzain Triton 16µM, Cruzain inh noDet inconclusive
Cc1ccc(NS(=O)(=O)c2ccc(-c3cc(C)no3)cc2)c(C)c1	none
CCc1ccc(OCC(=O)N(Cc2cccs2)c2ccc(Cl)cc2)cc1	none
Cc1ccc(NC(=O)Cn2c(=O)c(CNc3ccccc3)cc3cc4c(cc32)OCCO4)cc1	Cruzain inh noDet inconclusive
COc1ccc2c(c1)c1nnc(SCC(=O)N3C(C)CCCC3C)nc1n2C (stereo not drawn)	Cruzain Triton 18µM
Cc1ccc2nc(CN3CCN(S(=O)(=O)c4ccccc4)CC3)oc2c1	none
CC(C)(C)OC(=O)N[C@@H](Cc1ccccc1)c1nnc(SCC(=O)c2ccc(Cl)cc2)o1	Cruzain inh noDet inconclusive
COc1ccc(-c2nc3scc(CCNS(=O)(=O)c4c(C)cc(C)cc4C)n3n2)cc1OC	Cruzain inh noDet inconclusive
COc1ccc(NC(=O)c2sc3nc4n(c(=O)c3c2C)CCC4)c(OC)c1	none
CCc1ccc(CNCc2c(C(=O)O)n(Cc3cccc(F)c3)c3cc(OC)ccc23)cc1	none
O=C(CSc1nc2c([nH]c3ccccc32)c(=O)n1-c1ccccc1F)Nc1cccc(C(F)(F)F)c1	Cruzain inh noDet inconclusive
COc1cccc(NC(=S)NCCC(c2ccccc2)c2ccccc2)c1	none
Cc1ccccc1NC(=O)CCC(=O)OCC(=O)c1ccc(-c2ccccc2)cc1	Cruzain inh noDet 13µM
O=C1c2cccc(O)c2C(=O)c2c(O[C@@H]3O[C@H](CO)[C@@H](O)[C@H](O)[C@@H]3O)cccc21	none
O=C(CSc1ccc(Cl)cc1)Nc1nnc(-c2cccc([N+](=O)[O-])c2)s1	Cruzain inh noDet inconclusive
O=c1c2ccccc2c(-c2ccccc2)nn1-c1cc(Cl)ccc1[N+](=O)[O-]	Cruzain inh noDet inconclusive
Cc1cc2oc(=O)cc(-c3ccccc3)c2c(C)c1-c1cccc(N)c1	Cruzain inh noDet inconclusive
O=C(NCc1ccc(Cl)cc1)c1cc2c(s1)-c1ccccc1SC2	none
Oc1ccccc1/C=N/Nc1ccnc(SCc2ccccc2)n1	Cruzain inh noDet 20µM
CCOP(=O)(OCC)C(Nc1ccccc1)c1ccc2c(c1)OCO2 (stereo not drawn)	Cruzain inh noDet 12.6µM
Cc1nn(Cc2ccc(C(=O)n3cccn3)o2)c(C)c1Br	none
C=CCSc1nnc(NC(=O)CSc2nc3ccccc3o2)s1	Cruzain inh noDet 15.8µM
CCOC(=O)c1cc(-c2ccccc2)n(-c2cccc(C(=O)Nc3cccc(C(C)=O)c3)c2)c1C	Cruzain inh noDet inconclusive
CC(C)c1ccc(C2N3CC4([N+](=O)[O-])CN2CC([N+](=O)[O-])(C3)C4(C)C)cc1 (stereo not drawn)	Cruzain inh noDet 10µM
Cc1cc(C)cc(OCCSc2nc(-c3cccs3)nc3cc(=O)[nH]n23)c1	none
CCc1cc2c(-c3ccccc3)cc(=O)oc2c(CN2CCOCC2)c1O	none
COc1ccc(C)cc1NC(=O)C(Cc1ccccc1)NS(=O)(=O)c1cccs1 (stereo not drawn)	none
N#CC1=C(N)Oc2c(ccc3ccccc23)C1c1ccsc1 (stereo not drawn)	none
Cc1sc2ncnc(SCc3ccco3)c2c1C	none
CCc1nnc2c3ccccc3nc(Nc3ccccc3OC)n12	none
O=C1SCC(c2ccc(Cl)cc2Cl)=NN1Cc1nnc(-c2ccccc2)o1	Cruzain inh noDet 16µM
CC(C)=CCCC(C)C1CC[C@@]2(C)C3=C(CC[C@@]12C)C1(C)CCC(O)C(C)(C)C1CC3 (stereo partly drawn)	Cruzain inh noDet inconclusive
CN(C)c1ncc2nc(-c3ccc(Cl)cc3)c(=O)n(C)c2n1	none
COc1cc(OC)c(NC(=O)c2ccc3c(c2)N(Cc2ccc(C)cc2)CCS3)cc1Cl	Cruzain inh noDet 7.9µM
COc1ccccc1OCCSc1nc(-c2ccc(C(C)(C)C)cc2)nc2cc(=O)[nH]n12	none
O=C(Nc1ccc(N2CCCC2)cc1)c1ccc([N+](=O)[O-])cc1Cl	Cruzain inh noDet 10µM
CCOc1ccc(NC(=O)Cn2nnc(C(=O)OC)c2C(=O)OC)cc1	none
Cc1ccc(S(=O)(=O)N2CCCOC2CNC(=O)C(=O)NCCc2c[nH]c3ccccc23)cc1 (stereo not drawn)	Cruzain inh noDet inconclusive
COc1ccc(OC)c(CCNC(=O)c2csc3c2CCCCC3)c1	none
COc1ccc(C)cc1NC(=O)N(C(C)C)C1CCN(C(C)=O)CC1	none
CCc1ccccc1NC(=O)c1cc2nc(-c3ccc(Br)cc3)cc(C(F)(F)F)n2n1	none
CC(C)c1ccc2oc(-c3ccc(NC(=O)c4ncn[nH]4)cc3)nc2c1	Cruzain inh noDet 13µM
COC(=O)NCC(c1cccnc1)N1CCN(c2ccc(F)cc2)CC1 (stereo not drawn)	none
COc1ccc(NC(=O)Cn2cc(S(=O)(=O)c3ccccc3)c(=O)c3cc(C)ccc32)cc1Cl	Cruzain inh noDet 25µM
Cc1ccc(C)c2c1[nH]c1ccccc12	none
Nc1nc(Nc2cccc(F)c2)nc2ccccc12	Cruzain Triton inconclusive, Cruzain inh noDet 16µM
COc1ccc2c(C)c(CC(=O)NCCc3ccc(Cl)cc3)c(=O)oc2c1C	none
CC1=CC(C)(C)N(C(=O)CN2C(=O)c3ccccc3C2=O)c2ccc(C)cc21	none
CCc1nnc(NC(=O)CN2CCN(c3nc(-c4ccccc4)cs3)CC2)s1	Cruzain inh noDet inconclusive
O=c1cc(-c2ccccc2)n2c(SCc3ccc([N+](=O)[O-])cc3)nnc2[nH]1	none
Cc1cc(NC(=O)COC(=O)c2oc3c(Cl)cccc3c2C)no1	Cruzain inh noDet 13µM
O=C(Nc1ccc(Br)cn1)c1cccc(-c2cc3ccccc3oc2=O)c1	Cruzain inh noDet inconclusive
CCOC(=O)c1cc(-c2ccccc2)sc1NC(=S)Nc1cc(C)ccn1	Cruzain inh noDet 12.6µM
CCOC(=O)c1cccc(NC(=O)C2CCN(S(=O)(=O)c3ccc4c(c3)oc(=O)n4C)CC2)c1	none
O=C(Cc1cccc2ccccc12)Nc1nnc(-c2cccc([N+](=O)[O-])c2)s1	Cruzain inh noDet 25µM
CCOC(=O)C1CCN(c2nc(-c3ccccc3)nc3c2oc2ccccc23)CC1	Cruzain inh noDet 20µM
O=C(Nc1ccc2nc(SCC(=O)N3CCc4ccccc43)sc2c1)c1cccc(Cl)c1	Cruzain inh noDet inconclusive
CCCCn1c2ccccc2c2nnc(SCC(=O)Nc3ccc(NC(C)=O)cc3)nc21	Cruzain Triton inconclusive, Cruzain inh noDet 20µM
Fc1ccc(CSc2ccc3nnc(-c4cccs4)n3n2)cc1	Cruzain inh noDet inconclusive
O=C(Nc1ccc(NC(=O)c2ccc(S(=O)(=O)c3ccccc3)cc2)cc1)c1ccccc1	Cruzain inh noDet 4µM
Cc1cc(C)nc(-n2nc(C)c3c2NC(=O)CC3c2ccccc2OC(C)C)n1 (stereo not drawn)	none
CCc1ccc(NC(=O)C(C)OC(=O)c2cccc(S(=O)(=O)N3CCc4ccccc4C3)c2)cc1 (stereo not drawn)	Cruzain inh noDet 16µM
CCCCCCOc1ccc(/C=C/C(=O)Nc2sc3c(c2C(=O)OC)CCC3)cc1OC	none
O=C(Nc1ncc(Cc2ccc(SC(F)F)cc2)s1)c1ccc(OC(F)F)cc1	Cruzain inh noDet 20µM
Cc1cccc(C(=O)N2c3ncnn3C3(CCCCC3)[C@@H]3CCCC[C@@H]32)c1	none
COc1cc2nc(SCc3ccc(F)cc3)n(Cc3cccs3)c(=N)c2cc1OC	Cruzain inh noDet inconclusive
COC(=O)c1cc2sc(Cl)cc2n1Cc1c(C)cc(C)cc1C	none
Cc1c(Cc2ccccc2)c(=O)oc2c(C)c(OCC(=O)Nc3ccc(C#N)cc3)ccc12	Cruzain inh noDet 12.6µM
CC1CCCN(CCC(=O)c2ccc(Br)cc2)C1 (stereo not drawn)	Cruzain Triton inconclusive, Cruzain inh noDet 5µM
O=C(NCCCN1CCN(c2ccc(F)cc2)CC1)c1cc2c(Cl)nc3ccccc3c2s1	none
